14-3-3g Raf – 14-3-3 gamma protein interaction modulation; FP, 14-3-3gamma / TMR-pS259-Raf peptide binding; inhibition, % at 40 µM; 160,000 compounds, 0.19% hits; in the data active = inhibition above about 30%;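 also: 0% = protein plus tracer without compound and 100% = blank with tracer alone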
Target sequence (P61981 whole entry, looked up): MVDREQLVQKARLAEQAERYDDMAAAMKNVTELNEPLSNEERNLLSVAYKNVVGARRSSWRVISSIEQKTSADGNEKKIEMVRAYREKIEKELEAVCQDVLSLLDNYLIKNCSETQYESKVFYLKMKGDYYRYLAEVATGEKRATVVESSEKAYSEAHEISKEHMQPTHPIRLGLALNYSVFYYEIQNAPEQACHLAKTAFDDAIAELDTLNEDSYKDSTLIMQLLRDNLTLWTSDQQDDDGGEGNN
* marks the source's active call; other numbers are inactive results. This is one part of a sample in which hits are shown more often than they occur.

CC1(C)CC(=O)C=C(N2CCN(C3=CC(=O)CC(C)(C)C3)CC2)C1 was read as 14-3-3g Raf 0.1.
Cc1cccc(C(=O)Nc2ccc(O)cc2)c1 was read as 14-3-3g Raf 1.6.
Screening CCN1CCN(CCCNC(=O)C2CCC(Cn3c(=S)[nH]c4ccccc4c3=O)CC2)CC1 (stereo not given) returned 14-3-3g Raf -12.9.
`COc1ccc(C2C(=O)N(C3CCCCCC3)CC(=O)N2Cc2ccccc2Cl)cc1` (stereo not given) gave 14-3-3g Raf -1.5.
Screening O=C(C1CC1)N1CCc2cc(Br)cc(S(=O)(=O)N3CC=C(c4ccccc4)CC3)c21 returned 14-3-3g Raf -18.9.
For Nc1ccc2c3c(cccc13)C(=O)N(c1ccccc1)C2=O the results were 14-3-3g Raf 86.8*.
Screening CCOC(=O)c1ccc(NC(=O)c2oc(=O)c3ccccc3c2-c2ccc(C)cc2)cc1 returned 14-3-3g Raf -2.7.
Cc1sc2nc(SCC(=O)N3CCN(CCO)CC3)n(-c3ccccc3)c(=O)c2c1C was read as 14-3-3g Raf -3.5.
Screening O=C(NC1CCCCC1)c1ccc2c(c1)[nH]c(=S)n1c3ccccc3nc21 returned 14-3-3g Raf -2.5.
Cc1ccc(-c2c(C(=O)Nc3ccc(N(C)C)cc3)oc(=O)c3ccccc23)cc1 was read as 14-3-3g Raf 39.3*.
C=CCn1c(-c2cc3ccccc3cc2O)n[nH]c1=S was read as 14-3-3g Raf -0.8.
COc1ccc(OC)c(C2C3CN(C(C)C)CC=C3C(C#N)=C(N)C2(C#N)C#N)c1 (stereo not given) was read as 14-3-3g Raf -26.8.
For Cc1cc(C(F)(F)F)nn1CC(N)=O the results were 14-3-3g Raf 1.4.
Screening CC(O)c1cccc(NC(=O)c2nn3c(c2Br)NC(c2ccc(Br)o2)CC3C(F)(F)F)c1 (stereo not given) returned 14-3-3g Raf -149.6.
Screening CCN(CC)c1cc(C)c2cc(NC(=O)c3ccccc3[N+](=O)[O-])ccc2n1 returned 14-3-3g Raf -9.4.
CCC(=O)N1CCc2cc(Br)cc(S(=O)(=O)N3CCCC(C(=O)Nc4cccc5c4CCCC5)C3)c21 (stereo not given) was read as 14-3-3g Raf -87.1.
`Cc1ccc(C)c(NC(=O)c2cc(S(=O)(=O)NCCc3ccc(Cl)cc3)ccc2F)c1` gave 14-3-3g Raf -7.3.
CCN(CC)CCN(C(=O)c1ccc([N+](=O)[O-])cc1)C1CCCc2c1[nH]c1ccc(C)cc21 (stereo not given) was read as 14-3-3g Raf 2.7.
Screening O=C1C(Nc2ccccc2)=CC(=NS(=O)(=O)c2cccs2)c2ccccc21 returned 14-3-3g Raf -78.6.
`O=C(CCn1c(=S)oc2ccccc21)Nc1cccc(-c2nc3ncccc3o2)c1` gave 14-3-3g Raf -31.3.
`Cc1cccc(C(=O)Nc2cccc(NC(=O)c3ccc(F)cc3)c2)c1` gave 14-3-3g Raf 2.3.
Screening COc1ccc(Cn2c3ccccc3c3nc4ccccc4nc32)cc1OC returned 14-3-3g Raf 2.8.
Cc1cccc(C(C)(C)C)c1Sc1cc(N(C)CCO)c([N+](=O)[O-])c2nonc12 was read as 14-3-3g Raf -21.7.
CCOC(=O)C1=C(C)NC(C)=C(C(=O)OCC)C1c1ccc(-c2ccccc2Cl)o1 was read as 14-3-3g Raf -18.7.
For CN1c2c(ccc3ccccc23)C(C)(C)C12C=Cc1cc([N+](=O)[O-])ccc1O2 (stereo not given) the results were 14-3-3g Raf -364.7.
For COc1ccccc1C1CC(c2ccc(Br)cc2)=NN1S(C)(=O)=O (stereo not given) the results were 14-3-3g Raf -240.2.
`C=CCNc1ccc2c3c(cccc13)C(=O)N(c1ccccc1)C2=O` gave 14-3-3g Raf 158.1*.
Screening CSc1nc2n(n1)C(c1ccccc1Cl)C1=C(CC(C)(C)CC1=O)N2 (stereo not given) returned 14-3-3g Raf -4.9.
Cc1ccc(-n2c(=O)[nH]cc(C(=O)Nc3ccc4c(c3)OCCO4)c2=O)cc1 was read as 14-3-3g Raf -2.3.
COc1ccc(NC(=O)c2nn3c(c2Cl)NC(c2ccc(C)cc2)CC3C(F)(F)F)cc1OC (stereo not given) was read as 14-3-3g Raf -8.9.
`CNC(=O)c1ccc(CNS(=O)(=O)c2ccc(C)cc2)cc1` gave 14-3-3g Raf 3.0.
For O=C(Cc1ccccc1Br)N1CC(=O)N(CCc2ccccc2)C(=O)C1 the results were 14-3-3g Raf -10.4.
`O=c1c2ccccc2n(Cc2ccc(F)cc2)c2ccccc12` gave 14-3-3g Raf -5.2.
For CCOC(=O)c1ccc(NC2=CC(=NS(=O)(=O)c3cccs3)c3ccccc3C2=O)cc1 the results were 14-3-3g Raf 66.7*.
O=C(NCc1ccccn1)c1cc(Nc2cccc(C(F)(F)F)c2)nc2ccccc12 was read as 14-3-3g Raf 152.4*.
Screening COc1ccc(OC)c(NC(=O)CCN2CCCC(C)C2)c1 (stereo not given) returned 14-3-3g Raf 35.3*.
Screening CC(C)Cn1c(C=Cc2ccc(Cl)cc2)nc2ccccc21 returned 14-3-3g Raf -7.6.
`Cc1c(C(=O)OC(C)C)sc(NC(=O)c2cc3ccccc3c(=O)o2)c1C(=O)OC(C)C` gave 14-3-3g Raf 4.4.
O=c1[nH]c(=S)[nH]c2c1C(C1CCCCC1)Cc1ccccc1-2 (stereo not given) was read as 14-3-3g Raf 3.4.
Screening CC(C)OCCCNC(=O)c1cc(Nc2cccc(C(F)(F)F)c2)nc2ccccc12 returned 14-3-3g Raf -5.4.
`O=C(CCCCn1c(=O)[nH]c2ccccc2c1=O)NCCc1ccc(Cl)cc1` gave 14-3-3g Raf -6.1.
For Cn1c(=O)c2c(SCC(=O)N3CCOCC3)nc(-c3cccs3)nc2n(C)c1=O the results were 14-3-3g Raf -4.4.
For Cc1ccc(-n2c(=O)[nH]cc(C(=O)Nc3ccc4c(c3)OCCO4)c2=O)cc1C the results were 14-3-3g Raf 37.3*.
Screening CS(=O)(=O)Nc1cc(-c2nnc(Nc3cccc(Cl)c3)c3ccccc23)ccc1N1CCOCC1 returned 14-3-3g Raf -17.1.
For Cn1c(CNc2ccc(Cl)cc2)nc2ccccc21 the results were 14-3-3g Raf -9.0.
`CN1c2ccccc2C(C)(C)C12C=Nc1c(ccc3ccccc13)O2` (stereo not given) gave 14-3-3g Raf 83.9*.
`CN1C(=O)c2ccccc2C(C(=O)NCc2ccco2)C1c1cccs1` (stereo not given) gave 14-3-3g Raf -3.2.
For COc1ccc(-n2c(=O)c3ccccc3n(Cc3cccc(F)c3)c2=O)cc1OC the results were 14-3-3g Raf -11.6.
`CC(C)Sc1ncnc2c1sc1nc(N3CCOCC3)c3c(c12)CC(C)(C)OC3` gave 14-3-3g Raf 0.9.
CC(C)N=c1cc2n(-c3ccc(Cl)cc3)c3ccccc3nc-2cc1Nc1ccc(Cl)cc1 was read as 14-3-3g Raf 97.4*.
`O=C(Nc1ccccc1Br)c1ccccc1` gave 14-3-3g Raf 3.1.
O=C(c1cnccn1)N1CCN(c2ccccc2F)CC1 was read as 14-3-3g Raf -26.6.
CCOC(=O)CCCSc1nc2sc3c(c2c(=O)n1-c1ccccc1)CCCC3 was read as 14-3-3g Raf 10.3.
For COC(=O)C1=C(C)NC(C)=C(C(=O)OC)C1c1ccc(-c2ccc(Cl)cc2)o1 the results were 14-3-3g Raf -21.1.
For Cc1cccc(C(=O)Nc2cccc(NC(=O)c3cccc(C)c3)c2)c1 the results were 14-3-3g Raf 44.9*.
Cc1cccc(C2C=C(c3ccc(Cl)cc3)Nc3nnnn32)c1 (stereo not given) was read as 14-3-3g Raf -19.8.

Screening results as filed in PubChem BioAssay.
